# According to paper PMC7862700, “An all-to-all approach to the identification of sequence-specific readers for epigenetic DNA modifications on cytosine”:
# What was measured:
# Assay in all cases: DAPPL (digital affinity profiling via proximity ligation, sequencing); 10 mM Tris-HCl pH 7.5, 50 mM NaCl, 1 mM DTT, 4% glycerol, room temperature, 30 min; GST-TFs on glutathione beads, 16-mer random dsDNA library, 0.1% formaldehyde crosslink after washing; high values mean tight binding
# FLI1 = target: T1, FLI1 (Homo sapiens, UniProt Q01543 1-452); conditions: protein: recombinant; tags: N-terminal GST; dsDNA, one strand shown
# T1 sequence: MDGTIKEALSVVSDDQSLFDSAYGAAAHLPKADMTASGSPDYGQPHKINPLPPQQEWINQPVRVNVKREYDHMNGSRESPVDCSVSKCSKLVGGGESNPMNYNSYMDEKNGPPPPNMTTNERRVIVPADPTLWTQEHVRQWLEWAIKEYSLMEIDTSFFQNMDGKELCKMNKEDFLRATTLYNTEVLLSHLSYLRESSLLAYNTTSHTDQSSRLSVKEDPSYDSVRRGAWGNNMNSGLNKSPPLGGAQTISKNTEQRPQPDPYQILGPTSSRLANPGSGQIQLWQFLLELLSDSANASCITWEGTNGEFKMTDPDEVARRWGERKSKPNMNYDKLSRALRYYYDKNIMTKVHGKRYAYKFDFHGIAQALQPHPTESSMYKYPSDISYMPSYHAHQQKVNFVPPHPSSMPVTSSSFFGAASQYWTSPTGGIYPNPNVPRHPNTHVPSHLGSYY
# How it was run: (§1)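 Beads coated with glutathione captured GST-fused human transcription factors that had been expressed in yeast, and the factors were then given DNA barcodes and pooled with a tag-only sample. The pools were incubated with 200 nmole of a random double-stranded 16-mer DNA library in Tris/NaCl/DTT/glycerol buffer for 30 min at room temperature, washed, crosslinked with 0.1% formaldehyde and proximity-ligated with BsaI/T4 ligase at 37 °C for 1 h. PCR amplification and Illumina NextSeq500 sequencing came last. Binding signal is each hexamer's read frequency for a factor divided by its frequency for the tag-only sample.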
# ELK1 = target: T2, ELK1 (Homo sapiens, UniProt P19419 1-428); conditions: protein: recombinant; tags: N-terminal GST; dsDNA, one strand shown
# T2 sequence: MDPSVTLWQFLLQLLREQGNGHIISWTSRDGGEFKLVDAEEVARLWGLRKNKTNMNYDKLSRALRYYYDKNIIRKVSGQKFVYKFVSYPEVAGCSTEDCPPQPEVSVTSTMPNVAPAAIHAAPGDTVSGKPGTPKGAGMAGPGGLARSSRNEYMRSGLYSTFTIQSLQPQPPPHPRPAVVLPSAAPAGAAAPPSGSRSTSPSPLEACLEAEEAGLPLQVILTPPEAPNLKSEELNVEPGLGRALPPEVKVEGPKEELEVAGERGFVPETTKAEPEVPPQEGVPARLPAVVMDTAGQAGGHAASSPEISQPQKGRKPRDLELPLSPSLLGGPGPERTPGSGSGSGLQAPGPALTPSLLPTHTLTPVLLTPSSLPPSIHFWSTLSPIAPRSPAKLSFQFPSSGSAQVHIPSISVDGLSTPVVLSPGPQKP
# How it was run: as §1
# GABPA = target: T3, GABPA (Homo sapiens, UniProt Q06546 1-454); conditions: protein: recombinant; tags: N-terminal GST; dsDNA, one strand shown
# T3 sequence: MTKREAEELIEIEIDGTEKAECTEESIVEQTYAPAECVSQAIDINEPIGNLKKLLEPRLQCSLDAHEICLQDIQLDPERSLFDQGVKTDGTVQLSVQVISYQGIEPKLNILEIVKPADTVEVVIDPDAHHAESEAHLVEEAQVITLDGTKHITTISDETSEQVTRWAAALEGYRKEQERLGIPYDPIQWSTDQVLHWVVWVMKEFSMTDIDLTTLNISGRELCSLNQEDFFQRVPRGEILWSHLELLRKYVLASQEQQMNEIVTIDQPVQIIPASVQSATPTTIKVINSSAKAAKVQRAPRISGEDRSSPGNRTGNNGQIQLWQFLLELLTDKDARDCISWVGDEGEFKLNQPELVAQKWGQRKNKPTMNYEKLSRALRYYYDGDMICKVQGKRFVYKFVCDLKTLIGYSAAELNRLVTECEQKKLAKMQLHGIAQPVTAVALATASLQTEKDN
# How it was run: as §1
# ERG = target: T4, ERG (Homo sapiens, UniProt P11308 1-479); conditions: protein: recombinant; tags: N-terminal GST; dsDNA, one strand shown
# T4 sequence: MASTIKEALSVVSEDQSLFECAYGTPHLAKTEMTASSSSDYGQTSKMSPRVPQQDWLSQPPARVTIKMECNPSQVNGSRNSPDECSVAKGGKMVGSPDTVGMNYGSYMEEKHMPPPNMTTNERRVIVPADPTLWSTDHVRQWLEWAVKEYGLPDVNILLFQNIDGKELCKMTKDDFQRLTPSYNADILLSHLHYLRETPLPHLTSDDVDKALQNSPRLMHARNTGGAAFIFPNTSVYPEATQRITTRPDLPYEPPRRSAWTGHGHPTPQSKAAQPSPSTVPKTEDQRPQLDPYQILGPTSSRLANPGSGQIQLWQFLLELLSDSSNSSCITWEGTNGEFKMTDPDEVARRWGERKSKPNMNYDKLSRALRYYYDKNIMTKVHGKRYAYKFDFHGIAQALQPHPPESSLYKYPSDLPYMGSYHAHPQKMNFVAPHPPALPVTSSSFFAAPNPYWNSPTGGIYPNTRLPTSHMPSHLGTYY
# How it was run: as §1
# ELF1 = ELF1 (Homo sapiens, UniProt P32519 1-619); conditions: protein: recombinant; tags: N-terminal GST; dsDNA, one strand shown
# Chain of ELF1 (P32519 whole entry): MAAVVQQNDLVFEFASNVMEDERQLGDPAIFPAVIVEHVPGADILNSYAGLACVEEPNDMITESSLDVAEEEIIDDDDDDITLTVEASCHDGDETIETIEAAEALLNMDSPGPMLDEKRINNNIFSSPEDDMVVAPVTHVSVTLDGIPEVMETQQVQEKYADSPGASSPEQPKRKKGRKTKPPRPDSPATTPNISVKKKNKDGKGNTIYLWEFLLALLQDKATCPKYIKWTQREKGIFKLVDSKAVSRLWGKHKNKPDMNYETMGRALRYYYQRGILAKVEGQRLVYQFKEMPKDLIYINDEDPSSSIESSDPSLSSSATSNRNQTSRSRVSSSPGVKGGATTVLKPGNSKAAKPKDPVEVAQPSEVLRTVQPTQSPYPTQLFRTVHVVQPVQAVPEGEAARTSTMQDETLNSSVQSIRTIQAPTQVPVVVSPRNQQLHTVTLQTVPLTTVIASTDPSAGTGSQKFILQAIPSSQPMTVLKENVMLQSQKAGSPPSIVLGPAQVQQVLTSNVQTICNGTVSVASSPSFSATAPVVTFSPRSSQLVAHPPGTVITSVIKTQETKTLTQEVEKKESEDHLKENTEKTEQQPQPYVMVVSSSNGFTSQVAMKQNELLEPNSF
# How it was run: as §1
# EHF = target: T5, EHF (Homo sapiens, UniProt Q9NZC4 1-300); conditions: protein: recombinant; tags: N-terminal GST; dsDNA, one strand shown
# T5 sequence: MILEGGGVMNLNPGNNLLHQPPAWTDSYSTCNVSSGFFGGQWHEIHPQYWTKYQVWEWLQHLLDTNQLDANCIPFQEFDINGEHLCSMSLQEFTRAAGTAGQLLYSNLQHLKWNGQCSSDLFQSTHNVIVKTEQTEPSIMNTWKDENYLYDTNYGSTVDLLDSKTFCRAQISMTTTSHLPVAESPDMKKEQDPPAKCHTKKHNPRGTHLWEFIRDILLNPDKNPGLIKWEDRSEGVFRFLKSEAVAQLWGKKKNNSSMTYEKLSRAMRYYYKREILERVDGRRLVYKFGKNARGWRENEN
# How it was run: as §1
# SPI1 = SPI1 (Homo sapiens, UniProt P17947 1-270); conditions: protein: recombinant; tags: N-terminal GST; dsDNA, one strand shown
# How it was run: as §1
# SPIB = SPIB (Homo sapiens, UniProt Q01892 1-262); conditions: protein: recombinant; tags: N-terminal GST; dsDNA, one strand shown
# Chain of SPIB (Q01892 whole entry): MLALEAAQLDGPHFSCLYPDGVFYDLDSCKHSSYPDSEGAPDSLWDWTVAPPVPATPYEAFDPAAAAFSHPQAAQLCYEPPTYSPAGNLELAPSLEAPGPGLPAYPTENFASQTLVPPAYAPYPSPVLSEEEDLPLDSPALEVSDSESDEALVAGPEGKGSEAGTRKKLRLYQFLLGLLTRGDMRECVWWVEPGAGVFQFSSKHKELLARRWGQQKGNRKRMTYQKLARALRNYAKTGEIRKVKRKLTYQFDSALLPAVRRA
# How it was run: as §1
# ELK3 = target: T6, ELK3 (Homo sapiens, UniProt P41970 1-407); conditions: protein: recombinant; tags: N-terminal GST; dsDNA, one strand shown
# T6 sequence: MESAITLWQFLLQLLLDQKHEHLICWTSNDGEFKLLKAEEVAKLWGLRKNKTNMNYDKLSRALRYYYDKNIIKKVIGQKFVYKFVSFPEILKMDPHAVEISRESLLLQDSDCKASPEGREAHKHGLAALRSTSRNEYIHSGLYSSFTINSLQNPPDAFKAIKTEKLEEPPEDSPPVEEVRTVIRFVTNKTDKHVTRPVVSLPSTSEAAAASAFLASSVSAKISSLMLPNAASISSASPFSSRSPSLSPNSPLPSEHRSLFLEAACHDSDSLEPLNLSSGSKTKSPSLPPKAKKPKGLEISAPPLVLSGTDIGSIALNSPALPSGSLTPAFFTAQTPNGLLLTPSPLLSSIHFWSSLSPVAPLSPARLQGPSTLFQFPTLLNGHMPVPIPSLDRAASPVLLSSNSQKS
# How it was run: as §1
# FEV = target: T7, FEV (Homo sapiens, UniProt Q99581 1-238); conditions: protein: recombinant; tags: N-terminal GST; dsDNA, one strand shown
# T7 sequence: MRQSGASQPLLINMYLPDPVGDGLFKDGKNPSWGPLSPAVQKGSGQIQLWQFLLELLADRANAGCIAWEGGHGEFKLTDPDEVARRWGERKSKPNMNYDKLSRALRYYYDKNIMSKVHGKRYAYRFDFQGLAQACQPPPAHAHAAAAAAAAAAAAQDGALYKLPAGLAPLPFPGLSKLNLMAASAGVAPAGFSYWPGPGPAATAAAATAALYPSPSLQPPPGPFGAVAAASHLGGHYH
# How it was run: as §1
# ETV5 = ETV5 (Homo sapiens, UniProt P41161 1-510); conditions: protein: recombinant; tags: N-terminal GST; dsDNA, one strand shown
# Chain of ETV5 (P41161 whole entry): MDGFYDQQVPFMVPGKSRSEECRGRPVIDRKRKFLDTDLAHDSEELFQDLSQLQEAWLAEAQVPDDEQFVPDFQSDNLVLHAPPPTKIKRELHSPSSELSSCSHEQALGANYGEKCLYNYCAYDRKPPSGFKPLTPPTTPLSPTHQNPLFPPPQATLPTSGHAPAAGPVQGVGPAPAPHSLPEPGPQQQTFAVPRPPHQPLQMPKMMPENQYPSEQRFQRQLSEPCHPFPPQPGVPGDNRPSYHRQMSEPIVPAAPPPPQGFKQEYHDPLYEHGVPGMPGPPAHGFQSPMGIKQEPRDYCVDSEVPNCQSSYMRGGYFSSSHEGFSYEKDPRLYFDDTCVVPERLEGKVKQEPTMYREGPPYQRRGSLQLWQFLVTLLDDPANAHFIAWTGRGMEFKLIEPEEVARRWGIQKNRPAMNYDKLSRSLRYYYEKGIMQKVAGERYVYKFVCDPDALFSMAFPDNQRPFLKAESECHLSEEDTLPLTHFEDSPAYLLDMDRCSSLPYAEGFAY
# How it was run: as §1
# HSF1 = HSF1 (Homo sapiens, UniProt Q00613 1-529); conditions: protein: recombinant; tags: N-terminal GST; chain copies: 3; dsDNA, one strand shown
# Chain of HSF1 (Q00613 whole entry): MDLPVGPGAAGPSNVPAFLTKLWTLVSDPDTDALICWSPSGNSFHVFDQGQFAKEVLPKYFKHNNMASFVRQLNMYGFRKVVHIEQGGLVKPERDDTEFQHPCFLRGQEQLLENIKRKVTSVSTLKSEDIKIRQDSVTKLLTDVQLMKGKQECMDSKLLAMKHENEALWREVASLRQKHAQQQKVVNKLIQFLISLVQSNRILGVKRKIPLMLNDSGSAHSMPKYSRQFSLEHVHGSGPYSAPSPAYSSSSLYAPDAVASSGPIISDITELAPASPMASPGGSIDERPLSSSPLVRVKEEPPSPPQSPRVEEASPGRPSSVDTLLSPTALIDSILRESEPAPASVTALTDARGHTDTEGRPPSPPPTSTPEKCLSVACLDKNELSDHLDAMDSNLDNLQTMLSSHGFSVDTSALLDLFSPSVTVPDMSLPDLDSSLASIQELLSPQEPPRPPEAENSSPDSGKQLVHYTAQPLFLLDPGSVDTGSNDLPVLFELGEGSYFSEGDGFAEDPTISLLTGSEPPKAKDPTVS
# How it was run: as §1
# SPIC = target: T8, SPIC (Homo sapiens, UniProt Q8N5J4 1-248); conditions: protein: recombinant; tags: N-terminal GST; dsDNA, one strand shown
# T8 sequence: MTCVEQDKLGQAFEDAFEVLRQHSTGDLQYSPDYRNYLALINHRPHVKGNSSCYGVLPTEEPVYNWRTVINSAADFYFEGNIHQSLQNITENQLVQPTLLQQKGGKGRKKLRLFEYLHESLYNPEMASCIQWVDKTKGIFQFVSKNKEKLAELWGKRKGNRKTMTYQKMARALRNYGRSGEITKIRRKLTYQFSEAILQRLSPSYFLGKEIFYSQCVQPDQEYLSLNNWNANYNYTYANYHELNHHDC
# How it was run: as §1
# ELF4 = ELF4 (Homo sapiens, UniProt Q99607 1-663); conditions: protein: recombinant; tags: N-terminal GST; dsDNA, one strand shown
# Chain of ELF4 (Q99607 whole entry): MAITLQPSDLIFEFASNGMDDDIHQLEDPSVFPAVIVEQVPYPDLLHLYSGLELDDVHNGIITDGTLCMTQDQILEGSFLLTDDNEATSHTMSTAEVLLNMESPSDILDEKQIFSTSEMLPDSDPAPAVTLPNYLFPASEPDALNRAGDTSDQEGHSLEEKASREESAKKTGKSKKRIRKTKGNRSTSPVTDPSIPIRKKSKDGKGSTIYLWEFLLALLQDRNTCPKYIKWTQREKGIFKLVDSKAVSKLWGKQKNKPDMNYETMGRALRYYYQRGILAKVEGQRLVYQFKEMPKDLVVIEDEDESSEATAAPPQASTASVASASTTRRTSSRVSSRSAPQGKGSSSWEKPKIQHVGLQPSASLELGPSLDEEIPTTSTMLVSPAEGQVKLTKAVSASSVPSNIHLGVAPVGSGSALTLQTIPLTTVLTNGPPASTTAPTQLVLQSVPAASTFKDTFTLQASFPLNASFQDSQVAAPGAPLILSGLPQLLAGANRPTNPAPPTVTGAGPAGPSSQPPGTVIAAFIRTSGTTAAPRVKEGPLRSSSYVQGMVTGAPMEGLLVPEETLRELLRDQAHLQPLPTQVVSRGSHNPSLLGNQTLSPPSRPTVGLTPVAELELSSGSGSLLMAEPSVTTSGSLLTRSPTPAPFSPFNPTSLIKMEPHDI
# How it was run: as §1
# ELK4 = target: T9, ELK4 (Homo sapiens, UniProt P28324-2 1-405); conditions: protein: recombinant; tags: N-terminal GST; dsDNA, one strand shown
# T9 sequence: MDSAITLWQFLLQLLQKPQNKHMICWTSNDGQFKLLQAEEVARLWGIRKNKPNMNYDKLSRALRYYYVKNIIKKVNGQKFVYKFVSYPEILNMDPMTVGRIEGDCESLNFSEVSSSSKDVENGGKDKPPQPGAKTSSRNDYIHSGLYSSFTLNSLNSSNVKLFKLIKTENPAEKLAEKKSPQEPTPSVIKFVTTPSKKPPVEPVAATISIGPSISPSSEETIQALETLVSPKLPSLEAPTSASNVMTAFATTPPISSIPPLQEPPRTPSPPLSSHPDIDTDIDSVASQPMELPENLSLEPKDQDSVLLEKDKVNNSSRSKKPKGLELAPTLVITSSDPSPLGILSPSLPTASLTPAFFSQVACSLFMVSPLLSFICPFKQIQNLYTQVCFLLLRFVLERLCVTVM
# How it was run: as §1
# ETV2 = target: T10, ETV2 (Homo sapiens, UniProt O00321 1-342); conditions: protein: recombinant; tags: N-terminal GST; dsDNA, one strand shown
# T10 sequence: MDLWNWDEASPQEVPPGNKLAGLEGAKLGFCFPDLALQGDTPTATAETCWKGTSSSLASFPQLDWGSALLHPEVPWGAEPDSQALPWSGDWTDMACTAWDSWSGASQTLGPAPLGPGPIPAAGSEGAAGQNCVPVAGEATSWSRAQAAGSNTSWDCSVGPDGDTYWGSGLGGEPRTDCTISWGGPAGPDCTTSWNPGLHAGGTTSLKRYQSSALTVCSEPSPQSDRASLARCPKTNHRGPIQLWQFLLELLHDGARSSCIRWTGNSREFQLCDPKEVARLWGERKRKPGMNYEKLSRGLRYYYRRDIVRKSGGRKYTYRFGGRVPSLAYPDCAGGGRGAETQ
# How it was run: as §1
# ELF3 = target: T11, ELF3 (Homo sapiens, UniProt P78545 1-371); conditions: protein: recombinant; tags: N-terminal GST; dsDNA, one strand shown
# T11 sequence: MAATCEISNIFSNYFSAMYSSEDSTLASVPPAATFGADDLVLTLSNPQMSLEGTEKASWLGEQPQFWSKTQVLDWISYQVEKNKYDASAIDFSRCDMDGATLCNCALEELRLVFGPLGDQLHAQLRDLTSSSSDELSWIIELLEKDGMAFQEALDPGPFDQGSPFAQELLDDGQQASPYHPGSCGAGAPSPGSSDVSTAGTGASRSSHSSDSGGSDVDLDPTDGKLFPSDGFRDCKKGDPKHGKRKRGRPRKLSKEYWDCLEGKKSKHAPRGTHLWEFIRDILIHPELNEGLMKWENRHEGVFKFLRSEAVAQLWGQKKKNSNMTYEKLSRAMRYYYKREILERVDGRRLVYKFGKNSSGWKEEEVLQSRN
# How it was run: as §1
# CRX = CRX (Homo sapiens, UniProt O43186 1-299); conditions: protein: recombinant; tags: N-terminal GST; dsDNA, one strand shown
# Chain of CRX (O43186 whole entry): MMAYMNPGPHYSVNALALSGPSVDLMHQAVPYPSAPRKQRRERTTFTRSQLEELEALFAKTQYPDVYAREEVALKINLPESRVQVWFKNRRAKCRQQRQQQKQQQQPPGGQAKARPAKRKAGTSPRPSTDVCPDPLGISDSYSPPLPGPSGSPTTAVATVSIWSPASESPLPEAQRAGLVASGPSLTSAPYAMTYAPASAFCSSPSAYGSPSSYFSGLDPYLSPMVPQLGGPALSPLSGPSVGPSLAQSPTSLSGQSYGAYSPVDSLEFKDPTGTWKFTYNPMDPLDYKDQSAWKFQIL
# How it was run: as §1
# ETV1 = ETV1 (Homo sapiens, UniProt P50549 1-477); conditions: protein: recombinant; tags: N-terminal GST; dsDNA, one strand shown
# Chain of ETV1 (P50549 whole entry): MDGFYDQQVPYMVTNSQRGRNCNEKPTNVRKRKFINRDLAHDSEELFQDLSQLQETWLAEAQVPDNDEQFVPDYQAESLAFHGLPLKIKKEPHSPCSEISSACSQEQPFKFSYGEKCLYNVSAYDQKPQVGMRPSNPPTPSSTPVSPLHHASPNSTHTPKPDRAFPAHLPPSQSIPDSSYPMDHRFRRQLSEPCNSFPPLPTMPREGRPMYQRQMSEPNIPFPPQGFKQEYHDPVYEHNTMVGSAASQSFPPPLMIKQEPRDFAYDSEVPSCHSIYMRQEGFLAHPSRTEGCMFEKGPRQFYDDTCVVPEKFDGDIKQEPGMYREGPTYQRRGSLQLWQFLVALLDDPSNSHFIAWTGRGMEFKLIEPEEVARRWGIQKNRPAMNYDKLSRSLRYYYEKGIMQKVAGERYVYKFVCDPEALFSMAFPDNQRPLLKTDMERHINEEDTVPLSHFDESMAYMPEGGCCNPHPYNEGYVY
# How it was run: as §1
sequence,measurement,setting,value
AACCTT,binding signal,FLI1,"1.3 fold enrichment (6-mer frequency, TF over GST control)"
same,binding signal,ELK1,"1.25 fold enrichment (6-mer frequency, TF over GST control)"
same,binding signal,GABPA,"1.25 fold enrichment (6-mer frequency, TF over GST control)"
same,binding signal,ERG,"1.26 fold enrichment (6-mer frequency, TF over GST control)"
same,binding signal,ELF1,"1.33 fold enrichment (6-mer frequency, TF over GST control)"
same,binding signal,EHF,"1.33 fold enrichment (6-mer frequency, TF over GST control)"
same,binding signal,SPI1,"1.26 fold enrichment (6-mer frequency, TF over GST control)"
same,binding signal,SPIB,"1.34 fold enrichment (6-mer frequency, TF over GST control)"
same,binding signal,ELK3,"1.33 fold enrichment (6-mer frequency, TF over GST control)"
same,binding signal,FEV,"1.24 fold enrichment (6-mer frequency, TF over GST control)"
same,binding signal,ETV5,"1.3 fold enrichment (6-mer frequency, TF over GST control)"
same,binding signal,HSF1,"1.66 fold enrichment (6-mer frequency, TF over GST control)"
same,binding signal,SPIC,"1.17 fold enrichment (6-mer frequency, TF over GST control)"
same,binding signal,ELF4,"1.27 fold enrichment (6-mer frequency, TF over GST control)"
same,binding signal,ELK4,"1.36 fold enrichment (6-mer frequency, TF over GST control)"
same,binding signal,ETV2,"1.13 fold enrichment (6-mer frequency, TF over GST control)"
same,binding signal,ELF3,"1.23 fold enrichment (6-mer frequency, TF over GST control)"
same,binding signal,CRX,"1.39 fold enrichment (6-mer frequency, TF over GST control)"
same,binding signal,ETV1,"1.29 fold enrichment (6-mer frequency, TF over GST control)"
